Consider 59 molecules from PubChem BioAssay AID485272 (The Scripps Research Institute Molecular Screening Center, 2010).

The campaign covered roughly 330,000 compounds. About 1,300 (0.39%) were called active.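 Rule for the calls: active = percent inhibition above a cutoff equal to the mean of all tested compounds plus 3 SD (cut at about 15% in these data); inactive = the rest.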 Many of the other results were omitted from the sample, so actives are more common in it than they were.

The target in the experiment is Protein-arginine deiminase type-4 (Homo sapiens) (UniProt Q9UM07). The experiment is described as follows: human PAD4 inhibitors, primary screen, biochemical, fluorescence polarization, 1536-well format (AID 485272).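 Note: 0% = PAD4 with RCA probe and DMSO and 100% = probe without PAD4.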 The following applies: recombinant PAD4, RCA probe fluorescence polarization; at 6.36 µM; hits give high values. In general terms: Polarisation of emitted light reports the rotation of a fluorescent probe.
Protein-arginine deiminase type-4 (Homo sapiens), sequence (Q9UM07 whole entry, looked up): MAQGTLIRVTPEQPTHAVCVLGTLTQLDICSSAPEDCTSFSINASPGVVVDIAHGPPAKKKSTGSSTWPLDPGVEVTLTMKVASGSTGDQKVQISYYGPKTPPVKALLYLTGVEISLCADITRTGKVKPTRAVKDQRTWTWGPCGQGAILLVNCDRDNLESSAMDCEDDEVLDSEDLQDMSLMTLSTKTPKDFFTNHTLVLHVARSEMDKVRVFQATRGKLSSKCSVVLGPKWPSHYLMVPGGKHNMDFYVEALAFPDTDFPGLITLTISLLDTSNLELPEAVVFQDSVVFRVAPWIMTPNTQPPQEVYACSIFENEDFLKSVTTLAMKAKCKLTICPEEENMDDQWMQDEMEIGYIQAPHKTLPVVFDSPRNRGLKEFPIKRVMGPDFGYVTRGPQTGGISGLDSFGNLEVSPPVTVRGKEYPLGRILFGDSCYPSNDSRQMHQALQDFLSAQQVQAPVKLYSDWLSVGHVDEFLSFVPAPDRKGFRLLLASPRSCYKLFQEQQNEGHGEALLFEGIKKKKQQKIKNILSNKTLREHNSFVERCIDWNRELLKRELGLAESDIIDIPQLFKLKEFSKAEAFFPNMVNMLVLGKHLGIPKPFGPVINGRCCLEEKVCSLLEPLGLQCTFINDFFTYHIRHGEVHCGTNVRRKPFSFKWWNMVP
As a reminder, the inhibition is the relative decrease from the control value, in per cent. Regarding `CC1CN(c2nc(-c3ccccc3)nnc2-c2ccccc2)CC(C)O1` (centres undefined), the inhibition was -2.42% (inactive).
For the molecule `Cn1c(SCC(=O)Nc2nccs2)nnc1-c1cccnc1`, the inhibition was 0.78% (inactive).
`CC(C)c1nc(CNC(=O)CC2C(=O)NCCN2Cc2ccoc2)cs1` (centres undefined): the inhibition is 5.06% (inactive).
Regarding `CC(=O)Oc1cccc(N2C(=O)CC(Nc3ccc(N4CCOCC4)cc3)C2=O)c1` (centres undefined), the inhibition is 37.4% (active).
With `CC(=O)c1ccc(S(=O)(=O)NCc2nnnn2-c2ccccc2)cc1` the figure was 7.61% (inactive).
On to `CCOC(=O)C1CCN(C(=O)CC2C(=O)N(Cc3ccccc3)C(C)c3nc4ccccc4n32)CC1` (centres undefined), for which the inhibition is -2.42% (inactive).
In the case of `COCCNC(=O)Nc1ccc2nc(-c3ccco3)c(-c3ccco3)nc2c1`, the inhibition is 22% (active).
On to `C=CCN(C(=O)Nc1ccc2c(c1)nc(C)n2C)c1ccccc1`, for which the inhibition was 2.79% (inactive).
Regarding `COCCOC(=O)c1sc(=S)n(CCOC)c1N`, the inhibition was 40.9% (active).
Turning to `N#CCCN(C(=O)COC(=O)C1CCN(c2ccc(C(F)(F)F)cn2)CC1)c1ccc(F)cc1`, the inhibition is -2.71% (inactive).
With `CO[C@H]1[C@@H]2C=CO[C@@H](O[C@H]3O[C@@H](CO)[C@H](O)[C@@H](O)[C@@H]3O)[C@@H]2[C@@]2(CO)O[C@@H]12`, the inhibition is 1.64% (inactive).
`Cc1nc2ccccc2nc1N/N=C/c1ccc(O)cc1O`: the inhibition was -3.07% (inactive).
With `CN(C)S(=O)(=O)c1cccc(-c2nn(-c3ccccc3)cc2/C=C2\SC(=S)N(CC(=O)O)C2=O)c1` the figure was 29.1% (active).
`Cc1nn(CC2CC2)c(=O)n1N(C)c1ncc(C(F)(F)F)cc1Cl`: the inhibition is 0.5% (inactive).
With `O=C1CN(C(=O)CN2C(=O)NC3(CCCCC3)C2=O)c2ccccc2N1` the figure was 1.47% (inactive).
In the case of `Oc1ccc(N=Cc2c(O)ccc3ccccc23)cc1`, the inhibition was 69.9% (active).
With `CC(=O)Nc1ccc(SCC(=O)Nc2ccccc2Oc2ccccc2)cc1`, the inhibition is 2.48% (inactive).
Take `CC(=O)c1c(C)[nH]c(C(=O)COC(=O)CCOc2ccc(C)cc2)c1C`: the inhibition is -5.3% (inactive).
With `COC(=O)c1cc(S(=O)(=O)N2CCN(c3cc(C)ccc3C)CC2)c[nH]1` the figure was -1.18% (inactive); with `COc1ccc(N(CC(=O)NC2CCCCCCC2)S(=O)(=O)c2c(C)nn(C)c2C)cc1`, -21.2% (inactive).
Turning to `COc1ccc(CCNS(=O)(=O)c2ccc(Cl)s2)cc1OC`, the inhibition is -2.69% (inactive).
As to `CN1CCN(S(=O)(=O)c2ccc(NC(=O)C3CCCO3)cc2)CC1` (centres undefined), the inhibition is 2.71% (inactive).
With `CSc1ccc(/C=C2\NC(=O)NC2=O)cc1` the figure was -0.37% (inactive); with `Nc1cc(N)nc(SCc2cccc(F)c2)n1`, -6.07% (inactive); with `O=C(COc1cccnc1[N+](=O)[O-])Nc1ccc(Cl)cc1F`, -3.69% (inactive).
With `COc1cccc(-c2nc(CS(=O)CC(=O)NCc3ccc(F)cc3)c(C)o2)c1` (centres undefined), the inhibition was 0.77% (inactive).
With `CCOc1ccc(NS(=O)(=O)c2ccc(Cl)c(C(=O)N(C)Cc3cccnc3)c2)cc1`, the inhibition was 6.71% (inactive).
Take `C=CCNC(=O)c1ccccc1NC(=O)c1ccc(Cl)c(S(=O)(=O)Nc2cccc(C)c2C)c1`: the inhibition was 2.11% (inactive).
Consider `O=C(NCCc1ccccc1Cl)C1CCC(=O)N(CCCc2ccccc2)C1` (centres undefined), for which the inhibition is 1.05% (inactive).
`COc1ccc(-c2cn3ccc(C)cc3n2)cc1`: the inhibition was -3.72% (inactive).
Consider `O=C(Cc1ccc2c(c1)CCCC2)Nc1ccccc1Cl`, for which the inhibition was 1.33% (inactive).
For `Cn1c(Nc2cccc(Cl)c2)nc2ccccc21`, the inhibition was 22.6% (active).
Turning to `O=C(c1ccc(F)c(S(=O)(=O)N2CCOCC2)c1)N(CCc1ccccc1)Cc1ccccc1`, the inhibition is -3.27% (inactive).
As for `Cc1ccc(-c2cc(C(=O)NCc3cn(C)nc3C)c3cc(Br)ccc3n2)cc1`, the inhibition is 2.48% (inactive).
On to `O=C(CN1CCCCCC1)Nc1ccc(Br)cc1Br`, for which the inhibition was 129% (active).
With `CCOC(=O)CSc1nncc2ccc(OC)c(OC)c12` the figure was -1.97% (inactive).
With `COC(=O)c1ccc(C)c(NC(=O)Cn2c(C)csc2=O)c1` the figure was 2.97% (inactive).
For the molecule `CC(C)(C)NC(=O)NC(=O)COC(=O)CCC1CCCCC1`, the inhibition is 41.1% (active).
`COc1ccccc1OCCCCCCN1CCN(C)CC1`: the inhibition is -0.69% (inactive).
Consider `CCOc1ccc(S(=O)(=O)N2CCCCC2)cc1NC(=O)CN1CCCC1c1cccs1` (centres undefined), for which the inhibition was -0.57% (inactive).
For `Clc1ccc(C2=CSC3=Nc4cccc5cccc(c45)N23)cc1`, the inhibition was 15.1% (active).
Regarding `COC(=O)c1cc(NC(=O)c2cc(C(C)(C)C)nn2Cc2cccc(C)c2)ccc1N1CCOCC1`, the inhibition was 2.9% (inactive).
With `O=C(Nc1ccc([N+](=O)[O-])cc1)C1(c2ccccc2)CCOCC1` the figure was -2.28% (inactive).
Regarding `COc1ccc(S(=O)(=O)N2CCOCC2)cc1NC(=O)CSc1nnc(NC2CC2)s1`, the inhibition is -2.8% (inactive).
On to `Cc1cc(N=Nc2ccc3ccccc3c2)ccc1O`, for which the inhibition was 1.91% (inactive).
As to `N#C/C(=C(/O)Cc1cccc2ccccc12)c1nc2ccccc2s1`, the inhibition is -0.3% (inactive).
With `COC(=O)CCCC1=CC2=CC(=O)C(C)(OC(=O)c3cccs3)C(=O)C2=CN1CC(C)C` (centres undefined) the figure was -1.01% (inactive); with `CCOC(=O)c1c(N)nn(C(=O)c2ccccc2)c1-c1ccccc1`, -9.18% (inactive); with `CNC(=S)NNC(=O)c1oc2nc(-c3ccccc3)cc(-c3ccco3)c2c1N`, 19.9% (active).
As for `NC(N)=N/N=C/c1ccc(OCc2ccc(Cl)cc2Cl)cc1`, the inhibition is -4.09% (inactive).
Regarding `CNC(=O)c1ccsc1NC(=O)c1ccc(S(=O)(=O)N2CCOCC2)cc1`, the inhibition is -4.29% (inactive).
With `COC(=O)C1=C(C)NC(=S)NC1c1ccc(OCC(=O)N2CC(C)OC(C)C2)c(OC)c1` (centres undefined) the figure was -1.31% (inactive).
For `CC(C)CNC(=O)C(=O)Nc1ccc(N(C)C)cc1`, the inhibition was -0.08% (inactive).
For `COc1ccc(-n2c(C)cc(C(=O)CN3C(=O)NC4(CCc5ccccc54)C3=O)c2C)cc1` (centres undefined), the inhibition was 1.38% (inactive).
For the molecule `CC(=O)NS(=O)(=O)c1ccc(N/C(N)=N/c2nc(C)cc(C)n2)cc1`, the inhibition was -0.78% (inactive).
Regarding `Cn1c(NC(=O)c2ccccc2)nc2ccccc21`, the inhibition is -1.36% (inactive).
Regarding `Cc1c(C2=CCN(S(=O)(=O)c3ccc(Cl)cc3)CC2)c2ccccc2n1C`, the inhibition was -48.2% (inactive).
Consider `Cc1nn(C)cc1C(=O)c1ccccc1`, for which the inhibition was -3.44% (inactive).
With `CC1(OC(=O)CCc2ccccc2)C(=O)C=C2C=C(c3ccc(C#N)cc3)N(CCc3ccccn3)C=C2C1=O` (centres undefined) the figure was -12.6% (inactive).
